Experimental data reported in PubChem BioAssay (NCATS).
Records with an inconclusive call do not appear. Entries that show only a call come without a potency. Unmarked numbers belong to inactive results. Active and inactive are the calls of the source. Calls follow the shape of the dose curve; as a rule, active = well fitted inhibition curve with a large enough effect; inconclusive = small, poorly fitted or top-dose-only effect; inactive = flat fitted curve, though single readings scatter.

How the values were obtained:
[1] = qHTS profiling for inhibitors of Plasmodium falciparum proliferation (AID 504749); also: nearly all actives have a fitted effect of over 60% in size; details: P. falciparum in erythrocytes, SYBR Green DNA, 72 h
Summary of the method: (§1)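 SYBR Green fluorescence (ex 485 nm, em 535 nm) reports parasite DNA after 72 h compound exposure of infected red cells at 0.3% parasitemia, 2.5% hematocrit; signal normalized to 0.29 uM artemisinin and vehicle wells.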

[2] = tested on: 3D7; test: as above; details: P. falciparum in erythrocytes, SYBR Green DNA, 72 h; series mostly up to 28.7 µM
Summary of the method: as §1

[3] = tested on: 7G8; test: as above; details: P. falciparum in erythrocytes, SYBR Green DNA, 72 h; series mostly up to 28.7 µM
Summary of the method: as §1

[4] = tested on: AA1029; test: as above; details: P. falciparum in erythrocytes, SYBR Green DNA, 72 h; series mostly up to 28.7 µM
Summary of the method: as §1

[5] = tested on: AS120; test: as above; details: P. falciparum in erythrocytes, SYBR Green DNA, 72 h; series mostly up to 28.7 µM
Summary of the method: as §1

[6] = tested on: ATS189; test: as above; details: P. falciparum in erythrocytes, SYBR Green DNA, 72 h; series mostly up to 28.7 µM
Summary of the method: as §1

[7] = tested on: ATS95; test: as above; details: P. falciparum in erythrocytes, SYBR Green DNA, 72 h; series mostly up to 28.7 µM
Summary of the method: as §1

[8] = tested on: C2A; test: as above; details: P. falciparum in erythrocytes, SYBR Green DNA, 72 h; series mostly up to 28.7 µM
Summary of the method: as §1

[9] = tested on: CP185; test: as above; details: P. falciparum in erythrocytes, SYBR Green DNA, 72 h; series mostly up to 28.7 µM
Summary of the method: as §1

[10] = tested on: CP191; test: as above; details: P. falciparum in erythrocytes, SYBR Green DNA, 72 h; series mostly up to 28.7 µM
Summary of the method: as §1

[11] = tested on: CP192; test: as above; details: P. falciparum in erythrocytes, SYBR Green DNA, 72 h; series mostly up to 28.7 µM
Summary of the method: as §1

[12] = tested on: CP194; test: as above; details: P. falciparum in erythrocytes, SYBR Green DNA, 72 h; series mostly up to 28.7 µM
Summary of the method: as §1

[13] = tested on: CP201; test: as above; details: P. falciparum in erythrocytes, SYBR Green DNA, 72 h; series mostly up to 28.7 µM
Summary of the method: as §1

[14] = tested on: CP211; test: as above; details: P. falciparum in erythrocytes, SYBR Green DNA, 72 h; series mostly up to 28.7 µM
Summary of the method: as §1

[15] = tested on: CP217; test: as above; details: P. falciparum in erythrocytes, SYBR Green DNA, 72 h; series mostly up to 28.7 µM
Summary of the method: as §1

[16] = tested on: CP215; test: as above; details: P. falciparum in erythrocytes, SYBR Green DNA, 72 h; series mostly up to 28.7 µM
Summary of the method: as §1

[17] = tested on: CP203; test: as above; details: P. falciparum in erythrocytes, SYBR Green DNA, 72 h; series mostly up to 28.7 µM
Summary of the method: as §1

[18] = at 12.8 µM (top of the series), parasite line A
[19] = at 12.8 µM (top of the series), parasite line B
[20] = at 28.7 µM (top of the series), parasite line A
[21] = at 28.7 µM (top of the series), parasite line B
Potency is read from the fitted curve at half-maximal effect.

SMILES: O=C1C(CCS(=O)c2ccccc2)C(=O)N(c2ccccc2)N1c1ccccc1 (stereo unspecified)
- activity, negative = inhibition [1, 18]: -4.48%
- activity, negative = inhibition [1, 19]: 5.16%
- Potency [2]: inactive
- Potency [3]: inactive
- Potency [4]: inactive
- Potency [5]: inactive
- Potency [6]: inactive
- Potency [7]: inactive
- Potency [8]: inactive
- Potency [9]: inactive
- Potency [10]: inactive
- Potency [11]: inactive
- Potency [12]: inactive
- Potency [13]: inactive
- Potency [14]: inactive
- Potency [15]: inactive

SMILES: CCOc1ccccc1OCCN[C@H](C)Cc1ccc(OC)c(S(N)(=O)=O)c1
- activity, negative = inhibition [1, 20]: 7.23%
- activity, negative = inhibition [1, 21]: 1.02%
- Potency [2]: inactive
- Potency [3]: inactive
- Potency [4]: inactive
- Potency [5]: inactive
- Potency [6]: inactive
- Potency [7]: inactive
- Potency [8]: inactive
- Potency [9]: inactive
- Potency [10]: inactive
- Potency [11]: inactive
- Potency [12]: inactive
- Potency [13]: inactive
- Potency [14]: inactive
- Potency [16]: inactive
- Potency [15]: inactive

SMILES: Cc1cccc(C)c1NC(=O)c1ccccc1C(=O)O
- activity, negative = inhibition [1, 20]: 19.5%
- activity, negative = inhibition [1, 21]: 8.59%
- Potency [2]: inactive
- Potency [3]: inactive
- Potency [4]: inactive
- Potency [5]: inactive
- Potency [6]: inactive
- Potency [7]: inactive
- Potency [8]: inactive
- Potency [9]: inactive
- Potency [10]: inactive
- Potency [11]: inactive
- Potency [12]: inactive
- Potency [13]: inactive
- Potency [14]: inactive
- Potency [16]: inactive
- Potency [15]: inactive

SMILES: Cc1cc(NS(=O)(=O)c2ccc(N)cc2)nc(C)n1
- activity, negative = inhibition [1, 20]: 9.36%
- activity, negative = inhibition [1, 21]: 5.66%
- Potency [2]: inactive
- Potency [3]: inactive
- Potency [4]: inactive
- Potency [5]: inactive
- Potency [6]: inactive
- Potency [7]: inactive
- Potency [8]: inactive
- Potency [9]: inactive
- Potency [10]: inactive
- Potency [11]: inactive
- Potency [12]: inactive
- Potency [13]: inactive
- Potency [17]: inactive
- Potency [16]: inactive
- Potency [15]: inactive

SMILES: CCCCCCCCNC(C)C(O)c1ccc(SC(C)C)cc1 (stereo unspecified)
- Potency ([1]; parasite line A): 1260 nM (active)
- Potency ([1]; parasite line B): 562 nM (active)
- Potency [2]: 794 nM (active)
- Potency [3]: 100 nM (active)
- Potency [4]: 1000 nM (active)
- Potency [5]: 891 nM (active)
- Potency [6]: 631 nM (active)
- Potency [7]: 1260 nM (active)
- Potency [8]: 891 nM (active)
- Potency [9]: 891 nM (active)
- Potency [10]: 794 nM (active)
- Potency [11]: 2130 nM (active)
- Potency [12]: 1900 nM (active)
- Potency [13]: 3790 nM (active)
- Potency [14]: 3380 nM (active)
- Potency [16]: 1690 nM (active)
- Potency [15]: 708 nM (active)

SMILES: O=C(O)CCNC(=O)c1ccccc1
- activity, negative = inhibition [1, 20]: 0.623%
- activity, negative = inhibition [1, 21]: 11.8%
- Potency [2]: inactive
- Potency [3]: inactive
- Potency [4]: inactive
- Potency [5]: inactive
- Potency [6]: inactive
- Potency [7]: inactive
- Potency [8]: inactive
- Potency [9]: inactive
- Potency [10]: inactive
- Potency [12]: inactive
- Potency [13]: inactive
- Potency [17]: inactive
- Potency [14]: inactive
- Potency [16]: inactive
- Potency [15]: inactive

SMILES: O=C(O)c1ccc(S(=O)(=O)N(Cl)Cl)cc1
- activity, negative = inhibition [1, 20]: -4.58%
- activity, negative = inhibition [1, 21]: 5.75%
- Potency [2]: inactive
- Potency [3]: inactive
- Potency [4]: inactive
- Potency [5]: inactive
- Potency [6]: inactive
- Potency [7]: inactive
- Potency [8]: inactive
- Potency [9]: inactive
- Potency [10]: inactive
- Potency [11]: inactive
- Potency [12]: inactive
- Potency [17]: inactive
- Potency [14]: inactive
- Potency [16]: inactive
- Potency [15]: inactive

SMILES: CCCCCCCCCCCCCCCCO
- activity, negative = inhibition [1, 20]: 1.6%
- activity, negative = inhibition [1, 21]: 8.58%
- Potency [2]: inactive
- Potency [3]: inactive
- Potency [4]: inactive
- Potency [5]: inactive
- Potency [7]: inactive
- Potency [8]: inactive
- Potency [9]: inactive
- Potency [10]: inactive
- Potency [11]: inactive
- Potency [12]: inactive
- Potency [13]: inactive
- Potency [17]: inactive
- Potency [14]: inactive
- Potency [16]: inactive
- Potency [15]: inactive

SMILES: COc1cc(C)nc(-n2nc(C)cc2OC)n1
- activity, negative = inhibition [1, 18]: 3.73%
- activity, negative = inhibition [1, 19]: -3.99%
- Potency [2]: inactive
- Potency [3]: inactive
- Potency [4]: inactive
- Potency [5]: inactive
- Potency [6]: inactive
- Potency [7]: inactive
- Potency [8]: inactive
- Potency [9]: inactive
- Potency [10]: inactive
- Potency [12]: inactive
- Potency [13]: inactive
- Potency [17]: inactive
- Potency [14]: inactive
- Potency [16]: inactive
- Potency [15]: inactive

SMILES: CC1(COc2ccc(CC3SC(=O)NC3=O)cc2)CCCCC1 (stereo unspecified)
- activity, negative = inhibition [1, 20]: 11%
- activity, negative = inhibition [1, 21]: -0.436%
- Potency [2]: inactive
- Potency [3]: inactive
- Potency [4]: inactive
- Potency [5]: inactive
- Potency [6]: inactive
- Potency [7]: inactive
- Potency [8]: inactive
- Potency [9]: inactive
- Potency [10]: inactive
- Potency [11]: inactive
- Potency [12]: inactive
- Potency [13]: inactive
- Potency [14]: inactive
- Potency [16]: inactive
- Potency [15]: inactive

SMILES: COc1ccc(/C=N/NC(=O)c2ccncc2)cc1OC
- activity, negative = inhibition [1, 20]: 6.74%
- activity, negative = inhibition [1, 21]: 9.47%
- Potency [2]: inactive
- Potency [3]: inactive
- Potency [4]: inactive
- Potency [5]: inactive
- Potency [6]: inactive
- Potency [7]: inactive
- Potency [8]: inactive
- Potency [9]: inactive
- Potency [10]: inactive
- Potency [11]: inactive
- Potency [12]: inactive
- Potency [13]: inactive
- Potency [14]: inactive
- Potency [16]: inactive
- Potency [15]: inactive

SMILES: CN(Cc1ccc(C(C)(C)C)cc1)Cc1cccc2ccccc12
- activity, negative = inhibition [1, 20]: -10%
- activity, negative = inhibition [1, 21]: -26.9%
- Potency [2]: inactive
- Potency [3]: 11200 nM (active)
- Potency [4]: inactive
- Potency [5]: inactive
- Potency [6]: inactive
- Potency [8]: inactive
- Potency [9]: inactive
- Potency [11]: inactive
- Potency [12]: inactive
- Potency [13]: inactive
- Potency [17]: inactive
- Potency [14]: inactive
- Potency [16]: inactive
- Potency [15]: inactive

SMILES: O=C(O)C1(C(=O)O)CCC1.[NH2-].[NH2-].[Pt+2]
- activity, negative = inhibition [1, 20]: -5.41%
- activity, negative = inhibition [1, 21]: -0.756%
- Potency [2]: inactive
- Potency [3]: 14100 nM (active)
- Potency [4]: inactive
- Potency [5]: inactive
- Potency [6]: inactive
- Potency [7]: inactive
- Potency [8]: inactive
- Potency [9]: inactive
- Potency [10]: inactive
- Potency [11]: inactive
- Potency [12]: inactive
- Potency [13]: inactive
- Potency [14]: inactive
- Potency [16]: inactive
- Potency [15]: inactive

SMILES: Nc1nc(-c2ccccc2)c(Br)c(=O)[nH]1
- activity, negative = inhibition [1, 20]: -7.1%
- activity, negative = inhibition [1, 21]: 1.53%
- Potency [2]: inactive
- Potency [3]: inactive
- Potency [4]: inactive
- Potency [5]: inactive
- Potency [6]: inactive
- Potency [7]: inactive
- Potency [8]: inactive
- Potency [9]: inactive
- Potency [10]: inactive
- Potency [11]: inactive
- Potency [12]: inactive
- Potency [13]: inactive
- Potency [14]: inactive
- Potency [16]: inactive
- Potency [15]: inactive
